PubChem BioAssay (NCATS)
Results filed as inconclusive are left out. The call rests on the fitted dose curve; in most records, active means well fitted curve in either direction with a large enough effect (not every such curve was filed as active); inconclusive means small, poorly fitted or top-dose-only effect, or another doubt; inactive means flat fitted curve, though single readings scatter.

molecular target: Mitogen-activated protein kinase 10 (Mus musculus) (UniProt Q61831); assay: JNK3 AlphaScreen Assay (AID 530); settings: JNK3 lysate, c-Jun phosphorylation; series mostly up to 57.1 µM; activity change, negative = inhibition: at the top concentration;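 further: kinase came from lysate of stimulated human HepG2 cells; signal reports phosphorylation of biotinylated GST-cJun 1-79 at Ser73 with 10 µM ATP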
Outline: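 Room-temperature AlphaScreen kinase assay; pre-activated HepG2 lysate as JNK3 source, biotin-GST-cJun(1-79) substrate, 10 uM ATP, compound 15 min preincubation.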
On the % scale 0 is the no-effect control and ±100 the full control effect.

Activity change, negative = inhibition, inactive:
CC(=O)N1[C@H](Cc2ccccc2)C=C[C@]1(C)C(=O)O 2.46%
CC(=O)N1CC=CC1(CC(C)C)C(=O)O (stereo not given) -2.5%
CCCCCCN(C(=O)CCCCCN1C(=O)NC(c2ccc(-c3ccccc3)cc2)C(C(=O)OCc2ccccc2)=C1C)C(C(=O)NCCCC)c1ccc(OCC(=O)OC)cc1 (stereo not given) -5.39%
COC(=O)N1CC=CC1(C)C(=O)NCC1CC1 (stereo not given) 3.82%
COC(=O)N1CC=CC1(C)C(=O)O (stereo not given) 2.52%
CC(=O)N1[C@H](Cc2ccccc2)C=C[C@]1(C)C(=O)NCc1ccccn1 -0.892%
CC(=O)N1C2(C=CC1(C)C(=O)NCCN1CCOCC1)CCCCC2 (stereo not given) 2.62%
COCCNC(=O)C1(C)C=CCN1C(C)=O (stereo not given) 1.24%
CC(Cc1ccccc1)C(=O)N1CCN(C)CC1 (stereo not given) 19.1%
CN1[C@H](Cc2ccccc2)C=C[C@]1(C)C(=O)NCC1CC1 -18.5%
CC(=O)N1C2(C=CC1(C)C(=O)NCc1ccc(C)o1)CCCCC2 (stereo not given) -14.2%
CC(C)CC1(C(=O)O)C=CCN1C(=O)c1ccccc1 (stereo not given) 2.54%
CC(C)CC1(C(=O)NCCc2c[nH]c3ccccc23)C=CCN1C(=O)c1ccccc1 (stereo not given) -10.8%
CC(Cc1ccccc1)C(=O)N(C)Cc1ccccc1 (stereo not given) 11.7%
CC(Cc1ccccc1)C(=O)NCc1ccncc1 (stereo not given) -11.3%
CC(=O)N1[C@H](C)C=C[C@]1(Cc1ccccc1)C(=O)NCCN1CCOCC1 0.355%
CCCn1c(C)nc2c(NCCO)nc(C)nc21 1.96%
CNC(=O)C1(C)C=CCN1C(=O)OC (stereo not given) 1.7%
CNC(=O)[C@]1(C)C[C@H]1[C@H](NC(=O)[C@]1(C)C[C@H]1[C@H](NC(=O)OCc1ccccc1)c1ccccc1)c1ccccc1 8.93%
COC(=O)[C@@]1(Cc2ccccc2)C=C[C@@H](C)N1C(C)=O -3.21%
COC(=O)N1[C@H](C)C=C[C@]1(Cc1ccccc1)C(=O)OC -2.7%
COC(=O)[C@@]1(Cc2ccccc2)C=C[C@@H](C)N1C(=O)c1ccccc1 -8.52%
COC(=O)N1CC=CC1(C)C(=O)NCc1cc(F)cc(C(F)(F)F)c1 (stereo not given) 5.45%
COC(=O)c1ccc(C(NC(=O)OCc2ccccc2)/C(=C/[C@@H](C)C(=O)NCc2cc(C)n(C)n2)c2cccnc2)cc1 (stereo not given in full) 6.02%
CC(C)NC(=O)[C@@H]1C[C@H]1[C@@H](NC(=O)OCc1ccccc1)c1ccccc1 -1.31%
CNC(=O)[C@@]1(Cc2ccccc2)C=C[C@@H](C)N1C(C)=O -3.87%
C[C@@H]1C=C[C@](Cc2ccccc2)(C(=O)O)N1C(=O)c1ccccc1 1.37%
CN(C)C(=O)[C@@H]1C[C@H]1[C@@H](NC(=O)OCc1ccccc1)c1ccccc1 3.97%
Cc1nc(NCCO)c2nc(-c3ccccc3)n(CCN(C)C)c2n1 -22.9%
COC(=O)c1ccc(C(NC(=O)OCc2ccccc2)/C(C)=C/[C@@H](C)C(=O)N(C)Cc2cccnc2)cc1 (stereo not given in full) 25.2%
COC(=O)C1(C)C=CCN1C(=O)c1ccccc1 (stereo not given) 0.277%
CC1(C(=O)NCc2ccccn2)C=CCN1C(=O)c1ccccc1 (stereo not given) 1.08%
CNC(=O)[C@@]1(C)C=C[C@@H](Cc2ccccc2)N1C(C)=O 2.47%
CNC(=O)C1(CC(C)C)C=CCN1C(=O)c1ccccc1 (stereo not given) -8.89%
COCCNC(=O)[C@@]1(Cc2ccccc2)C=C[C@@H](C)N1C(=O)OC -4.15%
CNC(=O)C1(CC(C)C)C=CCN1C(C)=O (stereo not given) -6.77%
CCCCCCN(C(=O)CCCCCN1C(=O)NC(c2ccc(-c3ccccc3)cc2)C(C(=O)OCc2ccccc2)=C1C)C(C(=O)NCCCC)c1ccc(-c2ccccc2)cc1 (stereo not given) -0.132%
COC(=O)CNC(=O)[C@@]1(Cc2ccccc2)C=C[C@@H](C)N1C(=O)c1ccccc1 -5.52%
CC1(C(=O)NCc2cc(F)cc(C(F)(F)F)c2)C=CC2(CCCCC2)N1C(=O)c1ccccc1 (stereo not given) 4.02%
COC(=O)CCCCCN1C(=O)NC(c2ccc(-c3ccccc3)cc2)C(C(=O)OCc2ccccc2)=C1C (stereo not given) -0.45%
